Potency and outcome data for 16 compounds are collected here from PubChem BioAssay (Tox21).

Values without a mark were called inactive. Results filed as inconclusive are left out. Activity calls are given as the source filed them. Unless noted, the call rests on the fitted dose curve; in most records, active means well fitted curve in the direction sought with a large enough effect in the repeat runs; inconclusive means weak or mixed curves; inactive means no such curve, though single readings can be large; an effect the other way counts as inactive or inconclusive.

Test [1] is described as follows: qHTS assay for small molecules that induce genotoxicity in human embryonic kidney cells expressing luciferase-tagged ATAD5 (AID 651632). Further: nearly all actives have a fitted effect of over 15% in size. The procedure, abridged: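 Reporter cells (HEK293T) express luciferase-tagged ATAD5, a protein that accumulates after DNA damage. Treat 16 hr at 37C/5% CO2, add Amplite, wait 30 min at RT, and read luminescence.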
A general note: qHTS replaces the single test concentration by a dilution series.

Test [2] in a line: qHTS assay for small molecule agonists of the p53 signaling pathway - cell viability (AID 651633; calls by dose curve;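 further: p53RE-bla HCT reporter cells with a stable beta-lactamase p53 reporter; series mostly up to about 83 µM; nearly all actives have a fitted effect of over 30% in size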). The procedure, abridged: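 p53RE-bla cells, seeded at 4,000 per well and rested 5 h at 37 C/5% CO2, received compounds in DMSO for 16 h at 37 C. CellTiter-Glo was then added, and luminescence was read after 30 min at room temperature to gauge cytotoxicity.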
A short description of test [3]: qHTS assay for small molecules that induce genotoxicity in human embryonic kidney cells expressing luciferase-tagged ATAD5 - cell viability (AID 651634; calls by dose curve; further: nearly all actives have a fitted effect of over 25% in size). An outline of the steps: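 Seeding of 2,000 HEK293T ATAD5-luciferase cells per well preceded pin-tool compound transfer. Plates sat 15.5 hr at 37C under 5% CO2, then fluorescence was read after 30 min with CellTiter-Fluor.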

The nature of test [4]: qHTS assay for small molecule disruptors of the mitochondrial membrane potential - cell viability (AID 720634; calls by dose curve;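 further: human HepG2 liver cancer cells; series mostly up to about 83 µM; nearly all actives have a fitted effect of over 20% in size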). The procedure, abridged:
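Measuring cytotoxicity alongside mitochondrial potential, the screen quantified ATP by luminescence in HepG2 cells after 1 hr compound incubation and a 30 min room-temperature CellTiter-Glo step.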

The nature of test [5]: qHTS assay to test for compound auto fluorescence at 590 nm (red) in HepG2 cells (AID 720674). The procedure, abridged: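 Rose Bengal sodium served as the red fluorophore standard. HepG2 monolayers (overnight attachment, MEM with 10% FBS) were exposed to test compounds for 1 hr at 37 C and read at Ex 540/Em 590 nm.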
Test [6] is described as follows: qHTS assay to test for compound auto fluorescence at 535 nm (green) in HepG2 cells (AID 720675).
Test [7] in a line: qHTS assay to test for compound auto fluorescence at 460 nm (blue) in HEK293 cells (AID 720678). The procedure, abridged:
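Intrinsic compound fluorescence is recorded in live HEK293 cultures after overnight incubation at 37C, 5% CO2, using excitation 405 nm and emission 460 nm. Values are referenced to triamterene.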

The nature of test [8]: qHTS assay to test for compound auto fluorescence at 590 nm (red) in HEK293 cells (AID 720679). The procedure, abridged:
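Red autofluorescence, HEK293 cells: 2,000 cells/well; attach 4-5 hr 37C; add 23 nL cpd or DMSO; incubate o/n 37C 5% CO2; read Ex540/Em590; Rose Bengal sodium reference.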

Test [9] in a line: qHTS assay to test for compound auto fluorescence at 535 nm (green) in HEK293 cells (AID 720680).
Test [10] can be described thus: qHTS assay to test for compound auto fluorescence at 460 nm (blue) in HEK293 cell free culture (AID 720681). An outline of the steps:
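Test compounds were pinned into cell-free culture medium (DMEM with 10% FBS) and fluorescence was read directly at Ex/Em 405/460 nm. Signals were expressed as fluorescence equivalents of triamterene, with DMSO vehicle as control.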

The nature of test [11]: qHTS assay to test for compound auto fluorescence at 535 nm (green) in HEK293 cell free culture (AID 720682). An outline of the steps:
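Read-out: 485/535 nm fluorescence intensity, calibrated against fluorescein. Medium only (DMEM + 10% FBS, no cells); test compound or DMSO vehicle added by pintool before plate reading.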

The nature of test [12]: qHTS assay to test for compound auto fluorescence at 590 nm (red) in HEK293 cell free culture (AID 720683). The procedure, abridged:
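Tox21 10K library compounds were pinned into cell-free DMEM with 10% FBS and fluorescence was read at excitation 540 nm. Activity is expressed as Rose Bengal sodium equivalency.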

The nature of test [13]: qHTS assay to test for compound auto fluorescence at 590 nm (red) in HepG2 cell free culture (AID 720684). The procedure, abridged: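 Red fluorescence (540 nm excitation, 590 nm emission) was measured after compound transfer into cell-free MEM supplemented with 10% FBS. Values are equivalencies against Rose Bengal sodium.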
Test [14] is described as follows: qHTS assay to test for compound auto fluorescence at 535 nm (green) in HepG2 cell free culture (AID 720686).
The nature of test [15]: qHTS assay to test for compound auto fluorescence at 460 nm (blue) in HepG2 cell free culture (AID 720685). An outline of the steps:
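Compound (23 nL) or DMSO pinned into cell-free MEM with 10% FBS; blue fluorescence read at 405/460 nm excitation/emission, expressed as auto-fluorescence equivalency to triamterene.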

Test [16] can be described thus: qHTS assay to test for compound auto fluorescence at 460 nm (blue) in HepG2 cells (AID 720687). An outline of the steps:
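Cells (2,000/well in MEM with 10% FBS) attached overnight at 37 C, then were exposed to compound or DMSO for 1 hr at 37 C, 5% CO2. Fluorescence read at Ex/Em 405/460 nm, expressed as triamterene-equivalent signal.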

Test [17] concerns the target Glucocorticoid receptor (Homo sapiens) (UniProt P04150). The test can be described thus: qHTS assay to identify small molecule agonists of the glucocorticoid receptor (GR) signaling pathway (AID 720691; active means well fitted activation curve with a large enough effect in the signal ratio in the repeat runs, not every such curve was filed as active; the % refers to the signal ratio). An outline of the steps: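 Reporter read-out: fluorescence intensity following 2 h room-temperature LiveBLAzer B/G FRET substrate loading. Prior step: GR-bla HeLa cells held 4 h, then treated 18 h at 37 C.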

The target is the same in test [18]. The test is described as follows: qHTS assay to identify small molecule antagonists of the glucocorticoid receptor (GR) signaling pathway (AID 720692; active means well fitted inhibition curve with a large enough effect in the signal ratio in the repeat runs, not every such curve was filed as active; the % refers to the signal ratio). The procedure, abridged: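 Dexamethasone (5 nM final) stimulated a stably integrated GRE-beta-lactamase reporter in HeLa cells during 18 h co-incubation with compounds; signal was quantified as fluorescence intensity of B/G FRET substrate after 2 h.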

Test [19] is described as follows: qHTS assay for small molecule disruptors of the mitochondrial membrane potential (AID 720635). Further: potency means the concentration at half of the fitted maximal effect. An outline of the steps:
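HepG2 cells (2,000/well) attached overnight at 37C, then took compound for 1 hr at 37C, 5% CO2. Mito-MPS dye was added for 30 min; fluorescence was read at 490/535 nm (monomers) and 540/590 nm (aggregates).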

Glucocorticoid receptor (Homo sapiens), sequence (P04150 whole entry, looked up): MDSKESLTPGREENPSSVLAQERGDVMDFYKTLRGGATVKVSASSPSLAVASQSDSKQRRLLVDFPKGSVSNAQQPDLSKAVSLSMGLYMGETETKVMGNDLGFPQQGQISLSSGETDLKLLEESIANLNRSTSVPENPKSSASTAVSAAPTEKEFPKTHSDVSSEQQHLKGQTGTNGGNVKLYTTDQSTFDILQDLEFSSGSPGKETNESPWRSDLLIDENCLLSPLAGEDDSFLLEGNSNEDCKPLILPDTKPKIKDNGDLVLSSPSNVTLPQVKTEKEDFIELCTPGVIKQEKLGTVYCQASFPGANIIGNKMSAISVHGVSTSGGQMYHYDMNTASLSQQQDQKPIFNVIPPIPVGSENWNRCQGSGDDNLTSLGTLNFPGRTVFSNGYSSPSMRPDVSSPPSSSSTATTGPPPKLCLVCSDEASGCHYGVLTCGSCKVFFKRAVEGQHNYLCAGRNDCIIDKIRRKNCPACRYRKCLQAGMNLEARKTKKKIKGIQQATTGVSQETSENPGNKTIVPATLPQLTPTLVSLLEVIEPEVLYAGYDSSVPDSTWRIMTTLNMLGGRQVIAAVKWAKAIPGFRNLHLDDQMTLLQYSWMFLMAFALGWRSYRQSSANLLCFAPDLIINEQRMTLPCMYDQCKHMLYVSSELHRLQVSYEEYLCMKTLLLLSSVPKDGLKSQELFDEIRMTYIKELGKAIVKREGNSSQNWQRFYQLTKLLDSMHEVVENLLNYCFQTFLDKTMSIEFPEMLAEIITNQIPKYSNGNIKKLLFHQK

Take `CN(c1nccc(=O)[nH]1)C1CCN(c2nc3ccccc3n2Cc2ccc(F)cc2)CC1`: the Potency entry in test [1], in test [2], in test [3], in test [4], in test [7] and in [10] was “inactive” throughout. Moreover, the result in test [5], in [6], in [8], in test [9], in test [11] and in test [12] was inactive. Besides, the call in test [13] and in test [14] was inactive.
Turning to `c1ccc(OCc2ccc(CCCN3CCOCC3)cc2)cc1`, the Potency result in [1], in [2], in [3], in test [7], in [10] and in [15] was “inactive” each time. Further, the Potency entry in [16], in [17] and in [18] was “inactive” in each case. The compound was classed as inactive in [5], in [6], in test [8], in [9], in test [12] and in test [13]. Moreover, the compound was classed as inactive in test [14].
Turning to `OCCC1CCCCN1` (stereo unspecified), the Potency entry in [1], in test [2], in [3], in test [4], in test [7] and in [10] was “inactive” each time. For the same compound, the Potency entry in test [15], in test [16] and in test [17] was “inactive” throughout. The compound was called inactive in test [5], in [6], in test [8], in test [9], in test [11] and in [12]. Besides, the outcome in [13] and in test [14] was inactive.
As to `CC(C)NCC(O)c1cc(O)cc(O)c1` (stereo unspecified), the Potency result in test [1], in test [2], in test [4], in test [19], in test [7] and in test [10] was “inactive” throughout. For the same compound, in [16], the Potency result is “inactive”. Further, the compound was classed as inactive in [5], in test [6], in [8], in test [9], in test [11] and in test [12]. Besides, the call in [13] was inactive.
Turning to `CCOc1ccc2[nH]cc(C(=O)NCc3ccccc3)c(=O)c2n1`, the Potency entry in [1], in test [2], in [3], in [10], in [15] and in test [16] was “inactive” each time. Besides, the Potency in test [19] is 8.63 µM (active). In addition, the compound was called inactive in [5], in test [6], in test [8], in [9], in test [11] and in [12]. Besides, the compound was classed as inactive in [13].
In the case of `O=C(CCN1CCN2CCCC2C1)N1c2ccccc2Sc2ccc(Cl)cc21` (stereo unspecified), the Potency entry in test [1], in test [2], in test [3], in test [4], in test [7] and in test [16] was “inactive” each time. For the same compound, the Potency result in [17] and in [18] was “inactive” each time. The call in test [5], in test [8], in test [9], in [11], in test [12] and in [13] was inactive. Besides, in test [14], the result was inactive.
Take `O=C(O)C(c1ccc(Cl)cc1)c1ccc(Cl)cc1`: the Potency entry in test [1], in [2], in [3], in test [4], in test [7] and in [10] was “inactive” in each case. In addition, the Potency result in [15] and in [16] was “inactive” throughout. In addition, the call in test [5], in test [8], in test [11], in test [12], in [13] and in [14] was inactive.
As for `CC(C)(C)c1ccc(OCC2CO2)cc1` (stereo unspecified), the Potency entry in [1], in test [2], in test [3], in [19], in test [7] and in [10] was “inactive” in each case. For the same compound, the Potency result in [15] and in test [16] was “inactive” throughout. Also, the call in [5], in test [6], in test [8], in test [9], in [12] and in [13] was inactive. In addition, the compound was classed as inactive in [14].
Regarding `C=C(C)C(=O)OCCN(C)C`, the Potency result in [1], in [2], in test [3], in [7], in test [10] and in test [15] was “inactive” each time. Further, the Potency result in test [16] was “inactive”. For the same compound, the result in test [5], in test [6], in test [8], in [9], in [11] and in test [12] was inactive. Besides, the compound was classed as inactive in test [13] and in [14].
For `COC(=O)C(C)=O`, the Potency entry in [1], in test [2], in test [3], in test [10], in test [15] and in [18] was “inactive” in each case. In addition, the result in [5], in test [6], in test [8], in [9], in test [11] and in [12] was inactive. For the same compound, the compound was called inactive in [13] and in test [14].
Consider `CC(C(=O)O)c1ccc(-c2ccccc2)c(F)c1` (stereo unspecified), for which the Potency result in test [1], in test [2], in [3], in test [4], in test [7] and in test [10] was “inactive” throughout. Besides, the Potency entry in test [17] and in test [18] was “inactive” throughout. In addition, the outcome in test [5], in [6], in test [8], in test [9], in test [11] and in [13] was inactive. Further, in test [14], the call was inactive.
In the case of `CCCCCC/C=C/C=O`, the Potency result in [1], in [2], in test [3], in [4], in [7] and in [10] was “inactive” throughout. The Potency entry in [16] and in test [17] was “inactive” each time. Moreover, the outcome in test [5], in [6], in test [9], in test [11], in [12] and in [13] was inactive. Further, the result in test [14] was inactive.
In the case of `Cn1sccc1=O`, the Potency entry in test [1], in test [2], in test [4], in test [7], in test [10] and in test [15] was “inactive” throughout. Further, in [16], the Potency entry was “inactive”. Also, the Potency in test [19] is 61.1 µM (active). In addition, the call in test [5], in [6], in [8], in [9], in test [11] and in test [12] was inactive. The compound was called inactive in test [13] and in test [14].
Turning to `COC(Cc1ccccc1)OC`, the Potency result in [1], in test [2], in test [3], in test [7], in test [10] and in [15] was “inactive” in each case. Moreover, the Potency entry in [16] and in test [18] was “inactive” throughout. Moreover, the compound was called inactive in test [5], in test [6], in test [8], in [9], in test [11] and in test [12]. Further, the outcome in test [13] and in test [14] was inactive.
With `CCCCOC(=O)/C=C\C(=O)OCCCC`, the Potency result in [1], in [2], in test [3], in [7], in [10] and in [15] was “inactive” each time. The compound was called inactive in [5], in test [6], in test [8], in [9], in test [11] and in [12]. The compound was classed as inactive in test [13] and in [14].
As for `CC(=O)O[C@@H]1C(=O)O[C@@H]2[C@H]1OC(=O)[C@@H]2OC(C)=O`, the Potency entry in [1], in [2], in test [3], in [4], in test [7] and in test [10] was “inactive” throughout. The Potency entry in test [15], in test [16], in [17] and in test [18] was “inactive” throughout. Moreover, the compound was called inactive in test [5], in [6], in [9], in test [11], in [12] and in test [13]. For the same compound, the compound was classed as inactive in test [14].
